From PubChem BioAssay (NCATS)
Results filed as inconclusive are left out. A call without a number means that no potency is given here. The source made the active and inactive calls. Calls follow the shape of the dose curve; as a rule, active = well fitted curve in the direction sought with a large enough effect; inconclusive = small, poorly fitted or top-dose-only effect, or another doubt; inactive = no such curve, though single readings can be large; an effect the other way counts as inactive or inconclusive.

Experiments:
[1] = target: Aldehyde dehydrogenase, mitochondrial (Homo sapiens) (UniProt P05091); test: qHTS for Inhibitors of the Aldehyde Dehydrogenase Family (ALDH2) Primary screen (AID 2061308); conditions: ALDH2 enzyme inhibition qHTS, 1536-well; series mostly up to 56 µM; also: nearly all actives have a fitted effect of over 55% in size
[2] = target: Retinaldehyde dehydrogenase 3 (Homo sapiens) (UniProt P47895); test: qHTS for Inhibitors of the Aldehyde Dehydrogenase Family (ALDH1A3) Primary screen (AID 2061315); conditions: ALDH inhibition qHTS; series mostly up to 56 µM

| Compound | Potency [1] | Potency [2] |
| --- | --- | --- |
| Cc1ccnc(NC(=S)N2CCN(c3cccc(N(C)C)c3)CC2)c1 | inactive | inactive |
| N[C@H]1CCN(c2cnc3c(O)ccc(C(=O)O)c3c2)C1 | inactive | inactive |
| NC(=O)C1CCN(c2nc(-c3ccccc3Br)cs2)CC1 | inactive | inactive |
| Cc1cc(C)nc(NC(=S)N2CCN(c3cccc(S(C)(=O)=O)c3)CC2)c1 | inactive | inactive |
| CCOC(=O)c1ccc(O)c2ncc(NCC3CCCN(CCc4ccccc4)C3)cc12 (stereo not drawn) | inactive | inactive |
| O=C1CCCC2=C1C(c1[nH]ncc1Cl)NC(=NCc1cccs1)N2 (stereo not drawn) | inactive | inactive |
| COc1ccc(C2c3c(ncn(CCCc4ccccc4)c3=N)Oc3ccc4ccccc4c32)cc1OC (stereo not drawn) | inactive | inactive |
| CCC(=O)NC(c1cc(Cl)c2cccnc2c1O)C1CC1 (stereo not drawn) | inactive | inactive |
| Cc1ccc(S(=O)(=O)Nc2ccc(C(=O)Nc3ncc(-c4ccccc4)s3)cc2)cc1 | inactive | inactive |
| O=S(=O)(c1ccc2c(c1)OCCO2)N1CCN(S(=O)(=O)c2cccc(Cl)c2F)CC1 | inactive | inactive |
| Cc1ccc(OCCn2c(CCNC(=O)Cc3ccc(F)cc3F)nc3ccccc32)cc1 | inactive | inactive |
| CN1CCN(c2ccc(Nc3nc(-c4ccncc4)nc4ccccc34)cc2F)CC1 | inactive | inactive |
| FC(F)(F)c1ccc(CNc2nc(-c3ccccc3C(F)(F)F)nc3ccccc23)cc1 | inactive | inactive |
| Cc1ccc(NS(=O)(=O)c2cc3c(cc2NC(C)CO)NC(=O)CC3)cc1C (stereo not drawn) | inactive | inactive |
| Cc1ccnc(NC(=S)NC2CN(c3cccc(C(F)(F)F)c3)C2)c1 | inactive | inactive |
| O=S(=O)(c1cccc(O)c1)N1CCN(S(=O)(=O)c2c(F)cccc2F)CC1 | inactive | inactive |
| Cc1cc(C)n2ncc(C(=O)Nc3ccccc3C)c2n1 | inactive | inactive |
| CC(C)N1Cc2ccc(Nc3nn4c(=O)c5ccccc5nc4s3)cc2C1 | inactive | inactive |
| Cc1ccc(-c2nnc(NC(=O)Nc3ccc4ccccc4c3)s2)cc1 | inactive | inactive |
| O=C(Nc1nc(-c2ccccc2)cs1)c1ccccc1 | inactive | inactive |
| Cc1cc(N[S+](=O)([O-])c2cc3c(cc2Cl)CCC(=O)N3)ccc1Cl | inactive | inactive |
| Cc1ccc(NS(=O)(=O)c2cc3c(cc2-c2cn[nH]c2)NC(=O)CO3)cc1C | inactive | inactive |
| O=C(Nc1ccc2ccccc2c1)Nc1nnc(-c2ccccc2)s1 | inactive | inactive |

| Compound | Potency [1] | Potency [2] |
| --- | --- | --- |
| O=C(OCC#CCSc1nnc(-c2ccc(Cl)cc2)o1)c1ccc(F)cc1 | inactive | inactive |
| CC(C)CC(=O)c1c(O)cc2c(c1O)C(CC(C)C)C1=C(O2)C(C)(C)C(=O)C(C)(C)C1=O (stereo not drawn) | inactive | inactive |
| COc1ccc(C2=Nn3c(nnc3-c3ccccc3F)SC2)cc1OC1CCOC1 (stereo not drawn) | inactive | inactive |
| C=C(C)C(=O)O[C@H]1CC2=CC(C/C(C)=C\[C@H]3OC(=O)C(=C)[C@H]13)OC2=O (stereo partly drawn) | inactive | inactive |
| CC(C)c1cc2c(s1)c1cnn(Cc3ccccc3F)c(=O)c1n2C | inactive | inactive |
| Cn1nnnc1Sc1ncnc2scc(-c3ccccc3[N+](=O)[O-])c12 | inactive | inactive |
| COc1ccc(Nc2nc(-c3ccncc3)nc3ccccc23)cc1F | inactive | inactive |
| Cc1cnc(NC(=O)c2ccc(-c3cccc([N+](=O)[O-])c3)o2)s1 | inactive | inactive |
| O=C(O)c1ccc2c(c1)C(=O)N([C@H](Cc1ccc(-c3ccccc3)cc1)C(=O)O)C2=O | inactive | inactive |
| Cn1nnnc1Sc1ncnc2scc(-c3cccs3)c12 | inactive | inactive |
| Cc1csc(CNc2ncnc3ccc(-c4ccoc4)cc23)c1 | inactive | inactive |
| CCOc1ccc(C(C)CNC(=O)c2cc3sccc3n2Cc2ccccc2)cc1OCC (stereo not drawn) | inactive | inactive |
| COc1ccccc1C1=Nn2c(nnc2-c2ccccc2OC)SC1 | inactive | inactive |
| COc1ccccc1C1c2c(ncn(-c3ccccc3)c2=N)Oc2ccc3ccccc3c21 (stereo not drawn) | inactive | inactive |
| O=C(Nc1nnc(-c2ccco2)o1)c1ccc(C(F)(F)F)cc1 | inactive | inactive |
| CC(C)c1ccccc1-c1nc(NCc2ccc(-c3cccnc3)cc2)c2occc2n1 | inactive | inactive |
| O=C(OCC#CCSc1nnc(-c2cc3ccccc3cc2O)o1)c1ccc(F)cc1 | inactive | inactive |
| Cc1ccc(-c2cc(C(=O)Nc3nc4ccccc4s3)c3ccccc3n2)cc1C | inactive | inactive |
| O=C(Nc1nnc(-c2ccco2)o1)c1ccc(Br)cc1 | inactive | inactive |
| COc1ccc(CN(Cc2ccccc2)C(=O)c2ccc(OC)cc2O)cc1 | inactive | inactive |
| COc1cc(C(=O)Nc2nc(-c3ccccc3)cs2)ccc1NS(=O)(=O)c1ccc(C)cc1 | inactive | inactive |
| Cc1ccc(NS(=O)(=O)c2ccc3c(c2)CCC(=O)N3)cc1 | inactive | inactive |
| C/C=C/C=C/C=C/C(=O)O[C@@H]1C=C2COC(=O)[C@]2(O)[C@@]2(C)CCCC(C)(C)[C@H]12 | inactive | inactive |

| Compound | Potency [1] | Potency [2] |
| --- | --- | --- |
| COc1ccc(-c2ccc3ncnc(NCC4CCCO4)c3c2)cc1OC (stereo not drawn) | inactive | inactive |
| Oc1c(C(Nc2ccccn2)c2ccccc2)cc(Cl)c2cccnc12 (stereo not drawn) | inactive | inactive |
| CCc1ccc2oc(NC3=NC(c4[nH]ncc4Cl)C4=C(CCCC4=O)N3)nc2c1 (stereo not drawn) | inactive | inactive |
| Cc1ccc(-c2nc3c(c(SCC(=O)Nc4cccc(C(=O)O)c4)n2)Cc2cccc(C)c2O3)cc1 | inactive | inactive |
| CCCCNc1nc(C)nc2c1nc(-c1ccccc1)n2CCCN(CC)CC | inactive | inactive |
| CC(=O)Nc1cccc(S(=O)(=O)N2CCN(S(=O)(=O)c3ccc4c(c3)OCCO4)CC2)c1 | inactive | inactive |
| O=C(CSc1nnc(-c2cccc([S+](=O)([O-])N3CCCC3)c2)n1-c1ccccc1)Nc1ccc2c(c1)OCCO2 | inactive | inactive |
| c1nc(NCC2CCCCC2)c2cc(-c3ccc4c(c3)OCO4)ccc2n1 | inactive | inactive |
| NC(=O)C1CCN(c2ncc(-c3cccc(F)c3)s2)CC1 | inactive | inactive |
| CCCn1c(C)nc2c(NCC(C)(C)CN(C)C)nc(C)nc21 | inactive | inactive |
| Cc1cnc(-c2ccccc2C(C)C)nc1NCc1cccs1 | inactive | inactive |
| C=C1C(=O)O[C@@H]2[C@H]1CC[C@H](C)[C@]1(CCC(=O)O1)C2(C)O (stereo partly drawn) | inactive | inactive |
| CS(=O)(=O)/C=C/c1nc(Nc2cc(F)cc(F)c2)c2ncn(CC(F)F)c2n1 | inactive | inactive |
| O=C(OCC#CCSc1nnc(-c2cccc3ccccc23)o1)c1ccc(Cl)cc1 | inactive | inactive |
| COc1cccc(O)c1CNc1ccc(S(=O)(=O)Nc2nccs2)cc1 | inactive | inactive |
| CN(CC1CCCO1)c1ncnc2ccc(-c3ccc4c(c3)OCO4)cc12 (stereo not drawn) | inactive | inactive |
| COC(=O)c1nc(Nc2cc(F)cc(F)c2)nc(NC2CCCC2)n1 | inactive | inactive |
| CCCCc1ccc(-c2ccc(=O)n(CC(=O)NCCc3ccccc3)n2)cc1 | inactive | inactive |
| O=S(=O)(c1ccc2c(c1)OCCO2)N1CCN(S(=O)(=O)c2c(F)cc(F)cc2F)CC1 | inactive | inactive |
| Cc1ccc(-c2ccc(=O)n(CC(=O)N(C)CCN(C)C)n2)cc1 | inactive | inactive |
| Cc1ccc(S(=O)(=O)Nc2ccccc2C(=O)Nc2ccc(-c3ccccc3)cc2)cc1 | inactive | inactive |
| CCOC(=O)c1csc(NC(=O)c2ccncc2NS(=O)(=O)c2ccc(C)cc2)n1 | inactive | inactive |
| COc1ccc(C2=Nn3c(nnc3-c3ccccc3Cl)SC2)cc1OC1CCCC1 | inactive | inactive |

| Compound | Potency [1] | Potency [2] |
| --- | --- | --- |
| COc1ccc(S(=O)(=O)Nc2c(C)cc(C)cc2C)cc1 | inactive | inactive |
| CC(=O)Nn1c(C)nc2sc3c(c2c1=O)CCNC3 | inactive | inactive |
| Cc1cc2c(s1)c1c(n2C)C(=O)N(Cc2ccccc2F)C1 | inactive | inactive |
| Cc1ccc(OCCn2c(CCNC(=O)c3cccc4ccccc34)nc3ccccc32)cc1 | inactive | inactive |
| Cn1nnnc1Sc1ncnc2scc(-c3ccc(F)cc3)c12 | inactive | inactive |
| Cc1nc(NCc2ccccc2)c2nc(-c3ccccc3)n(CCN3CCOCC3)c2n1 | inactive | inactive |
| Cn1nnnc1Sc1ncnc2scc(-c3cccc(F)c3)c12 | inactive | inactive |
| C[C@H]1CN(S(=O)(=O)c2ccc3c(c2)OCCO3)CCN1S(=O)(=O)c1c(F)cccc1F | inactive | inactive |
| Cc1cc(NS(=O)(=O)c2ccc(NC(=O)CCc3ccc(Cl)c(Cl)c3)cc2)no1 | inactive | inactive |
| Fc1cc(Nc2nc(-c3ccncc3)nc3ccccc23)ccc1-c1cccc(C(F)(F)F)c1 | inactive | inactive |
| N#CN1CCC(NS(=O)(=O)c2ccc(C(F)(F)F)cc2)C1 (stereo not drawn) | inactive | inactive |
| Cn1c2cc(Br)sc2c2cnn(Cc3ccc(F)cc3F)c(=O)c21 | inactive | inactive |
| CN(CCc1ccco1)c1ncnc2ccc(-c3ccc4c(c3)OCO4)cc12 | inactive | inactive |
| O=C(/C=C/c1cccs1)Nc1cccc([S+](=O)([O-])Nc2ccccc2F)c1 | inactive | inactive |
| CNc1nnc(-c2cccc3ccccc23)s1 | inactive | inactive |
| COc1ccccc1OCCN1CC(COc2cccc3[nH]c4ccccc4c23)OCC1=O (stereo not drawn) | inactive | inactive |
| O=C(Nc1ccc(Cl)c(Cl)c1)Nc1nnc(-c2ccc(F)cc2)s1 | inactive | inactive |
| O=C1CCCC2=C1C(c1[nH]ncc1Cl)NC(=NCc1ccccc1)N2 (stereo not drawn) | inactive | inactive |
| CCC(=O)Nc1ccc(Cl)cc1C(=O)c1ccc[nH]1 | inactive | inactive |
| CCNC(=O)C1CCC(C(=O)Nc2ccc([S+](=O)([O-])Nc3nccs3)cc2)CC1 (stereo not drawn) | inactive | inactive |
